Consider 40 compounds from PubChem BioAssay.

A number with no mark means an inactive call. No rule for the calls is given here.

This test deals with Pantothenate synthetase (Mycobacterium tuberculosis (strain ATCC 25618 / H37Rv)) (UniProt P9WIL5). Put plainly: Coupled enzyme confirmation of inhibitors against recombinant Mtb PanC (AID 375).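 Also: 0% = full reaction with vehicle and 100% = no enzyme background.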 To be noted: coupled enzyme assay; at 10 µM, active compounds read high.
Pantothenate synthetase (Mycobacterium tuberculosis (strain ATCC 25618 / H37Rv)), sequence (P9WIL5 whole entry, looked up): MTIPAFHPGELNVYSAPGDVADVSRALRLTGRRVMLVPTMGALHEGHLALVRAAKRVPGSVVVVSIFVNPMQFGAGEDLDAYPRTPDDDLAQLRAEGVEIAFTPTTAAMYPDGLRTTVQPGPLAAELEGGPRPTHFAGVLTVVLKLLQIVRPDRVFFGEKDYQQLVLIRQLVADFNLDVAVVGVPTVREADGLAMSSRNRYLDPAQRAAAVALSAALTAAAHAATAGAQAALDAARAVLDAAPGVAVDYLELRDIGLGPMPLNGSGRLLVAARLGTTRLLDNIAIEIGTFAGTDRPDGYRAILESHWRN
For orientation: inhibition means the relative decrease from the control value, in per cent. As to `O=C(O)C1CSC2c3ccccc3C(=O)N12` (stereo not given), the inhibition was 0%.
To `O=C(Nc1nncs1)c1ccccc1NS(=O)(=O)c1cccs1` belongs 0%; to `CC1Cc2ccccc2N1C(=O)CSc1nc2ccccc2n1CC(=O)N1CCOCC1` (stereo not given), 0%; to `Cn1c(=O)c2c(nc(SCC(=O)NCc3ccc4c(c3)OCO4)n2Cc2ccccc2)n(C)c1=O`, 0%.
Take `c1ccn2c(SCc3ccc4c(c3)OCCO4)nnc2c1`: the inhibition is 1%.
`COC(=O)c1cnc2c(C(F)(F)F)cccc2c1OC`: the inhibition is 2%.
To `COc1cccc(CC(=O)Nn2c(C)nc3ccccc3c2=O)c1` belongs 2%; to `Cc1ccc2c(c1)CCCN2C(=O)Nc1ccc2c(c1)OCO2`, 2%.
To `Cc1ccc(C2CC(c3ccc(C)cc3)n3nc(N)nc3N2)cc1` (stereo not given) belongs 5%; to `CCOC(=O)COc1ccc(C2NC(C(=O)O)CS2)cc1` (stereo not given), 0%.
`COC(=O)COc1nc(C)c(Br)c(OC)n1`: the inhibition was 0%.
In the case of `CCCC(=O)N1CCN(c2ccc(NC(=O)c3ccc(Br)o3)cc2)CC1` it was 3%.
To `CC(C)C(CO)NC(=O)CC(=O)NC(CO)C(C)C` (stereo not given) belongs 2%.
Consider `O=C(COc1ccc(F)cc1)Nc1ccc(-n2cnnn2)cc1`, for which the inhibition was 0%.
To `CN1CCN(CCCNC(=O)C2CC(=O)N(C3CCCCC3)C2)CC1` (stereo not given) belongs 4%; to `CCn1c(C(=O)N2CCC(C(=O)N3CCN(c4ccccn4)CC3)CC2)cc2sccc21`, 7%; to `O=C(c1cccc2c1C(=O)N(Cc1cccnc1)C2)N1CCN(c2ccccc2)CC1`, 8%.
Take `COCC(=O)N(Cc1cc2cc(OC)ccc2[nH]c1=O)c1ccccc1`: the inhibition was 0%.
In the case of `O=C(CN1CCN(c2ccccn2)CC1)N1c2ccccc2CCc2ccccc21`, the inhibition was 0%.
With `O=c1c2[nH]c3ccc(Cl)cc3c2ncn1Cc1ccccn1`, the inhibition is 0%.
In the case of `CC1CN(CC(O)COc2ccc(C(C)C)cc2)CC(C)O1` (stereo not given) it was 0%; in that of `CCOc1ccccc1-n1c(SCC(=O)NC(C)CC)nnc1-c1ccoc1C` (stereo not given), 0%; in that of `CCCOc1nc(N)c(C#N)c(-c2ccccc2F)c1C#N`, 4%.
To `COc1ccc(Cn2nnnc2C(c2cccs2)N2CCOCC2)cc1` (stereo not given) belongs 3%.
To `CCOC(=O)N1CCN(CC(=O)Nc2cc(C)nn2-c2nc3ccccc3s2)CC1` belongs 0%.
Regarding `O=c1[nH]c(NCc2ccccc2)nc2c1CCCC2`, the inhibition is 0%.
To `CCCn1c(SCC(=O)NC(C)(C)C)nnc1C(C)C` belongs 3%; to `COC(=O)CCCCCc1ccc(C(C)=O)s1`, 4%; to `CC(=O)N(C(C)=O)c1ncc2c([nH]c3ccccc32)c1C#N`, 0%.
To `CC(C)Cn1c(CN2CCN(c3ccccc3F)CC2)nc2c1c(=O)[nH]c(=O)n2C` belongs 0%; to `Cc1cc(C)n(-c2nc3nonc3nc2-n2nc(C)cc2C)n1`, 0%.
To `O=c1c[n+]([O-])c2ccccc2n1OCc1ccccn1` belongs 4%; to `Cc1ccc(S(=O)(=O)NCC(=O)N(CC(=O)NC2CCCCC2)Cc2ccco2)cc1`, 11%; to `c1coc(-c2nnc(-c3cccs3)o2)c1`, 16%.
As to `O=S(=O)(c1ccc2c(c1)OCCO2)N1CCC(n2nnc3cc(F)ccc32)CC1`, the inhibition is 1%.
In the case of `Cc1cccc(NC(=O)c2ccc(S(=O)(=O)N(C)C)cc2)n1` it was 0%.
In the case of `CN=c1sc2ccccc2n1CC(O)COCc1ccco1` (stereo not given) it was 0%; in that of `O=C(CN1CCCN(S(=O)(=O)c2ccc(Br)cc2)CC1)Nc1ccc2c(c1)OCO2`, 4%; in that of `COc1ccc(N2CCN(Cc3cc(=O)oc4cc(C)c(Cl)c(C)c34)CC2)cc1`, 6%.
As for `O=C(O)CN(c1ccccc1)C1SC(=O)NC1=O` (stereo not given), the inhibition was 0%.
